Source: ChEMBL document CHEMBL3988442, “University of Dundee, Small-Polar-MMV Screening Library” (2021)
Among all 38,000 compounds or so, about 1,200 (3.2%) showed an effect of 50% or more. The median lay at about -58%. The sample holds strong results, similar compounds and a random draw of the others, so the mix is not that of the screen.

The compounds below were run on Plasmodium falciparum (assay: Calibr Malaria Delayed Death Assay SOP). Settings: concentration 4.99e-06 (unit not given; other assays of the set use mol/L).
Format: functional, organism-based
Set-up: scale not given: in the data most compounds retested in dose-response had high values

| Compound | Percent Effect [%] |
| --- | --- |
| CCc1cc(C(C)Nc2nc(-c3cccnc3)nc3c2CNC3)on1 (centres undefined) | -34.82 |
| Cc1ccc(C(=O)N2CCC3(CCC(=O)N(C(C)C)C3)CC2)c(O)c1 | -20.48 |
| CC(=O)NCCN1CCC(c2cccs2)CC1 | 2.442 |
| N#CCCN(Cc1cccnc1)C(=O)c1ccn(-c2ccccc2)n1 | -29.34 |
| CC(O)CN1CCc2[nH]nc(C(c3ccccc3)c3ccccc3)c2C1 (centres undefined) | 40.85 |
| Oc1ccc(Cl)cc1CNCc1cccc(C(F)(F)F)c1 | 88.68 |
| CNC(=O)c1cc2c(nc1NCC(C)C)CCN(c1ccncn1)CC2.O=C(O)C(F)(F)F | 13.05 |
| CC(=O)N(C)CC(=O)NCC1(c2cccc(C)c2)CCCC1 | -51.91 |
| Cc1cccc(NC(=O)c2cccc(OCc3nnnn3C)c2)n1 | 80.42 |
| Cc1nn(C)cc1-c1ccnc(N2CCCN(CC(C)C)CC2)n1 | -23.38 |
| CCCNS(=O)(=O)c1ccc2[nH]c(=O)cc(C)c2c1 | -19.76 |
| Cc1cc(C)n(CC(C)NCCN2CCc3ccccc32)n1 (centres undefined) | 52.4 |
| CN(C)[C@@H]1CCN(S(=O)(=O)c2cn(C)cn2)[C@H]1Cc1cccnc1.O=C(O)C(F)(F)F.O=C(O)C(F)(F)F.O=C(O)C(F)(F)F | -62.43 |
| COc1ccccc1CNc1c(N2CCN(C(C)=O)CC2)c(=O)c1=O | -13.77 |
| O=C(C1CC(c2ccccc2)=NO1)N1CCc2ccccc21 (centres undefined) | -20.98 |
| Cn1ncc2c1CCCC2NCc1cccc(OC2CCCC2)c1 (centres undefined) | 2.699 |
| Cc1cc(N2CCCC(N(C)C)C2)n2nccc2n1 (centres undefined) | -65.48 |
| Cc1ccnc(N2CCC(OCCN3CCCCC3)C2)n1 (centres undefined) | -84.22 |
| CN1CCCC1CNC(=O)CCCOCc1ccccc1 (centres undefined) | -50.92 |
| CN(Cc1ccncc1)C1COC2(CCN(Cc3ccccn3)CC2)C1.O=C(O)C(F)(F)F.O=C(O)C(F)(F)F.O=C(O)C(F)(F)F.O=C(O)C(F)(F)F (centres undefined) | -49.62 |
| CCc1cnc(CN(C)C2CCN(CCCS(=O)(=O)NC)C2)o1 (centres undefined) | -85.83 |
| CC(C)c1nccn1C1CCCN(C(=O)CCCc2ccccn2)C1 (centres undefined) | -134.4 |

| Compound | Percent Effect [%] |
| --- | --- |
| CC(=O)N1CCCC(C(=O)NCCc2csc(-c3ccncc3)n2)C1 (centres undefined) | -77.87 |
| Cn1cnc2c1C(COCC1CC1)CN(c1ncccn1)C2.O=C(O)C(F)(F)F.O=C(O)C(F)(F)F (centres undefined) | -186 |
| COc1ccc(Cn2cc(C(=O)N(C)Cc3ccn[nH]3)nn2)cc1 | -12.45 |
| Cc1cnc(C(=O)NCC(c2ccc(C)o2)N2CCOCC2)cn1 (centres undefined) | -124.5 |
| COc1ccccc1CC(C)N(C)CCS(C)(=O)=O (centres undefined) | -4.563 |
| Cc1nc(C)c(C)c(N2CCC(O)(c3ccc(F)cc3)CC2)n1 | -9.23 |
| O=C(O)C(F)(F)F.O=C(O)C(F)(F)F.c1cnc(N2CCO[C@H]3CN(Cc4ccsc4)C[C@H]32)nc1 | 32.67 |
| NCc1n[nH]c(-c2cccc(F)c2)n1 | -72.36 |
| CC(=O)Nc1ccc(CNCC(O)c2ccccc2)cc1 (centres undefined) | 6.789 |
| COc1ccc(CN2C[C@@H]3OCCN(CCN4CCCC4)[C@@H]3C2)cc1.O=C(O)C(F)(F)F.O=C(O)C(F)(F)F.O=C(O)C(F)(F)F | 62.07 |
| CC1CN(c2ncccc2C(=O)N[C@@H]2CCCc3ccccc32)CCN1 (some centres undefined) | 43.77 |
| CCN(CCO)Cc1ccc(Br)c2cccnc12 | 54.32 |
| CCNC(=O)CCN1CCCC1c1cccc2c1OCCO2 (centres undefined) | 51.42 |
| CCc1[nH]c2c(CNc3cncc(C(=O)N(C)C)n3)cc(F)cc2c1C | -100.3 |
| CCn1c(SCC(=O)O)nnc1C(C)NC(=O)c1ccc(Cl)cc1 (centres undefined) | -146.1 |
| CN1CCN(c2ccccc2NC(=O)NCCc2ccccc2)CC1 | 83.6 |
| COc1ccc(CNC(C)c2ccccc2Cl)c(OC)c1OC.Cl (centres undefined) | 74.88 |
| CCCn1ccnc1CN1CCCC(O)(CN2CCCC2)C1 (centres undefined) | -81.98 |
| COCCC(=O)Nc1nc2c(OC)cc(F)cc2s1 | -96.38 |
| CCCNc1ccc(C(=O)NCCc2ccc(Cl)cc2)cn1 | -35.94 |
| COCCNC(=O)Cn1c(-c2ccc(Cl)cc2)nc(C)c(CCO)c1=O | -30.51 |
| CC(C)N(C)Cc1cnc2n1CCN(C(=O)Cc1ccccn1)C2.O=C(O)C(F)(F)F.O=C(O)C(F)(F)F | -6.542 |

| Compound | Percent Effect [%] |
| --- | --- |
| c1ccc(-c2noc(CCCN3CCCC3Cn3cccn3)n2)cc1 (centres undefined) | 29.02 |
| Cc1ccnc(NC(=O)c2ccc(Br)o2)c1 | -122.7 |
| COc1c(CNC2CCOc3ccccc32)c(C(C)C)nn1C (centres undefined) | -23.6 |
| COc1ccc(C(=O)C2CCCN(Cc3ccncc3)C2)c(OC)c1 (centres undefined) | -20.34 |
| CNCCCNC1CCN(c2ccc(-n3ccnc3)cc2)CC1 | 32.68 |
| Cc1cc(N2CCC(N(C)C(=O)c3ccccc3)CC2)nc(C)n1 | 16.92 |
| Cc1cccc(CN2CCOCC3(CCN(C4CCOCC4)C3)C2)n1.O=C(O)C(F)(F)F.O=C(O)C(F)(F)F.O=C(O)C(F)(F)F (centres undefined) | 40.9 |
| Cn1cnnc1CNC(=O)C1CCCN(Cc2cccc(F)c2)C1 (centres undefined) | -147.7 |
| C[C@@H]1CN(C2CCN(Cc3nn(C)c4cccc(Cl)c34)CC2)C[C@H](C)O1 | -11.21 |
| CCC(c1ccc(F)cc1)N1CCn2c(CO)nnc2C1 (centres undefined) | -61.64 |
| Cc1nc(NCc2coc(-c3ccccc3)n2)cc(C2CCNCC2)n1 | -7.041 |
| CCSCc1cccc(NCc2cccnc2)c1 | -120.6 |
| CN1CCO[C@@H]2CN(S(=O)(=O)c3ccc(F)cc3)CC[C@@H]2C1.O=C(O)C(F)(F)F | 61.54 |
| CCN(CC)C(CNCc1ccc(O)cc1)c1ccco1 (centres undefined) | 37.38 |
| Clc1cc(NCc2ccncc2)nc2[nH]ccc12 | 63.3 |
| COc1ccccc1N1CCC(N2CCOCC(CO)C2)CC1 (centres undefined) | 27.34 |
| CC[C@]12CN3C[C@](CC)(CN(C1)C3c1[nH]c(=O)[nH]c(=O)c1C)C2=O (some centres undefined) | -91.51 |
| Brc1ccc(C2(NCc3noc(C4CC4)n3)CCC2)cc1 | 8.334 |
| CC(C)COCCCNC(=O)c1cccnc1N1CCOCC1 | -144.5 |
| O=C(O)C(F)(F)F.c1cncc(CN2C[C@H]3CCC[C@@H](CNc4cnccn4)[C@H]3C2)c1 | -3.57 |
| CC(NC(=O)NCCCN1CCCC1=O)c1ccc(Cl)s1 (centres undefined) | -33.34 |
| COc1ccc2c(c1)[C@@H](CCNC(C)=O)CC(C)(C)O2 | -172.5 |

| Compound | Percent Effect [%] |
| --- | --- |
| Cl.O=C1NC2(CCNCC2)CC1c1ccccc1 (centres undefined) | -140.8 |
| CN(Cc1cncnc1)[C@@H]1CN(Cc2ccco2)C[C@@H]2CCCO[C@@H]21.O=C(O)C(F)(F)F.O=C(O)C(F)(F)F | -10.65 |
| O=c1c2ccc(Cl)cc2ncn1CCCN1CCCCC1CO (centres undefined) | -12.14 |
| Cc1cc(C(=O)Nc2cccn(Cc3ccc(F)cc3)c2=O)on1 | -10.66 |
| CC(CC(=O)c1ccco1)NC(=O)c1ccon1 (centres undefined) | -111.2 |
| CCn1ncc(-c2cc(C(F)(F)F)nc(N3CCC(N)CC3)n2)c1C | 64.36 |
| Cn1ccnc1CN1CCCCC1c1nc(-c2ccccc2)no1 (centres undefined) | -149.2 |
| CC(=O)N(c1ccc(C)cc1)c1nc(CN2CCCC(C)C2)cs1 (centres undefined) | 82.35 |
| CN1CCC2(CC1)CN(C(=O)c1ccncc1)Cc1ccccc12 | -65.66 |
| CCn1cnnc1C1CCN(C(=O)c2cc(C)c(C)s2)CC1 | -85.96 |
| Cc1nn(C)c(N2CCCN(C)CC2)c1CNC(=O)CC(C)(C)C | -44.23 |
| Cc1nc2n(n1)CC(NCc1ccc(Cl)c3cccnc13)CC2 (centres undefined) | 12.21 |
| CN1CC(C(=O)N2CCN(c3cccc(Cl)c3)C(=O)C2)NC1=O (centres undefined) | -61.36 |
| O=C1CC(c2ccncc2)C2(CCN(Cc3cccnc3)CC2)N1 (centres undefined) | -62.4 |
| c1ccc2c3c([nH]c2c1)CN(Cc1cc2n(n1)CCNC2)CC3 | 44.64 |
| O=C(O)C(F)(F)F.O=C(O)C(F)(F)F.O=C(O)[C@]12CCCN(Cc3ccsc3)C[C@H]1CN(c1ccccn1)C2 | -252.9 |
| CN1CCn2c(-c3ccccc3)cnc2C12CCN(CC1CC1)CC2.O=C(O)C(F)(F)F.O=C(O)C(F)(F)F.O=C(O)C(F)(F)F | 80.28 |
| CO[C@H]1CCN(Cc2nccs2)C[C@@H]1Cc1ccccc1 | -31.89 |
| CSCCCN1C[C@H](NC(=O)c2cc(C3CC3)on2)[C@@H](C2CC2)C1 | 21.88 |
| CO[C@@H]1CCN(c2ncccn2)[C@H]1Cc1ccccc1 | -224.1 |
| COC(=O)C(C)(C)NC(=O)c1cnc(Cc2ccc(F)cc2)s1 | 74.7 |
| CC(C)(C)c1cc2ncn(CCCN3CCCCC3CO)c(=O)c2s1 (centres undefined) | -23.08 |

| Compound | Percent Effect [%] |
| --- | --- |
| CCC(=O)N(CCN(C)C)Cc1ccc(F)c(F)c1 | 39.58 |
| CCN(C(=O)Nc1nncs1)C(C)c1cccc(OC)c1 (centres undefined) | -32.07 |
| COc1ccc(F)c(CN2CCCC3(CCN(C(=O)CSC)C3)C2)c1 (centres undefined) | -70.9 |
| CC(=O)Nc1nc(C2CCN(C(=O)c3ccncc3)CC2)cs1 | 10.73 |
| CC(C)(C(=O)NCC1CCN(Cc2cccnc2)C1)c1ccccc1 (centres undefined) | 51.87 |
| COc1ccc(C[C@H]2CN(C(=O)c3cscn3)CC[C@@H]2OC)cc1 | -91.5 |
| C[C@]1(O)CN(Cc2cscn2)CC[C@@H]1Oc1cccc(F)c1 | -10.93 |
| Cc1cc(=O)n2nc(Oc3cccc(I)c3)sc2n1 | 55.78 |
| CN1CCOC(CNC(=O)C2(c3cccc(C(F)(F)F)c3)CCCC2)C1 (centres undefined) | 55.27 |
| COc1ccccc1OCCNC1CCCN(Cc2noc(C)n2)C1 (centres undefined) | 19.3 |
| COc1ccc(-n2nnnc2C(C)(C)Nc2ccc(C)cc2C)cc1 | -134.7 |
| Cc1ccc(CNC(C)(C)c2noc(C(C)(C)C)n2)o1 | -93.54 |
| CC(C)Oc1ccc(C(O)CNCc2ccccc2C(F)(F)F)cc1 (centres undefined) | 82.7 |
| COCCn1cc(CC(=O)Nc2cc(C)n(C)n2)c2ccccc21 | -50.35 |
| CN1Cc2cc(F)ccc2N(CC(O)C(F)(F)F)CCC1=O (centres undefined) | 13.79 |
| COc1ccc(C)nc1NC(=O)CCc1c(C)nn(C)c1C | -87.92 |
| COCCc1nnc(NC(=O)CCCc2ccccc2)o1 | -177.1 |
| COc1cccc(-c2n[nH]cc2CNC2CCN(C3CC3)CC2)c1.Cl | 18.36 |
| CCCNC(=O)c1cccc(CNCc2csc(C(C)(C)C)n2)c1 | 23.22 |
| NC(=O)c1ccc(N2CCCCC2)c(NC(=O)c2cc(Br)ccc2Cl)c1 | -37.22 |
| COC(C)(CNS(=O)(=O)c1cn(C)cn1)c1ccccc1F (centres undefined) | -43.86 |
